Screens: PubChem, National Center for Advancing Translational Sciences (NCATS)
Pol III holo inh – qHTS Assay for Inhibitors of DNA Polymerase III Holoenzyme System. reconstituted DNA polymerase III holoenzyme replication, biochemical. Potency, µM (highest dose often 57.1 µM), for the others: top-dose activity change, negative = inhibition. 71,000 tested, 0.25% active. AID 603, 2007; further: potency means the concentration at half of the fitted maximal effect; on the % scale 0 is the no-effect control and ±100 the full control effect
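Reconstituted *E. coli* holoenzyme (0.35 nM Pol III, 1 nM beta, 154 nM SSB, 2 nM primase) was preincubated with compound for 15 min at RT. Synthesis on 1.4 nM ssM13Gori ran 35 min, then was stopped with PicoGreen/EDTA and read as dsDNA fluorescence.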
TsaE inh – qHTS Assay for Inhibitors of YjeE; purified YjeE enzyme, qHTS inhibition assay; tRNA threonylcarbamoyladenosine biosynthesis protein TsaE (Escherichia coli (strain …; 71,000 tested, 0.05% active; Potency, µM; AID 605, 2007
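Purified YjeE (10 uM) with BODIPY Texas Red-labeled ADP probe (2 uM); compounds pin-transferred, 15 min at room temperature. Binding inhibition read as decreased fluorescence polarization; ADP titration as control.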
ERK AVP block – qHTS Assay for Inhibitors of the ERK Signaling Pathway using a Homogeneous Screening Assay | 72,000 tested, 0.99% active | Potency, µM (top dose mostly 57.5 µM), without a hit: top-dose activity, negative = inhibition, usual class: inhibitors | HEK293-V1b, vasopressin-stimulated pERK AlphaScreen; further: potency means the concentration at half of the fitted maximal effect; on the % scale 0 is the no-effect control and ±100 the full control effect; nearly all actives have a fitted effect of over 55% in size
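HEK293 cells stably expressing V1b receptor, seeded overnight in 1% FBS, were treated with compounds for 30 min at 37C, then stimulated 5 min with 25 nM vasopressin; phospho-ERK read by AlphaScreen SureFire after lysis.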
Hsp90 Hop PPI – qHTS Assay for Disrupters of an Hsp90 Co-Chaperone Interaction | Hsp90 C-terminal peptide / TPR2A (Hop) interaction, human | AlphaScreen TPR2A-His6 binding biotin-Hsp90 C-terminal peptide | Potency, µM (titrated, usually from 57 µM), inactives show at the highest dose activity change, negative = inhibition | 71,000 tested, 0.44% active; active means well fitted curve in either direction with a large enough effect; inconclusive means small, poorly fitted or top-dose-only effect, or another doubt; further: potency means the concentration at half of the fitted maximal effect; on the % scale 0 is the no-effect control and ±100 the full control effect
Tau filament bind – qHTS Assay for Tau Filament Binding | recombinant tau filaments, thioflavin S fluorescence, 15 h; filaments grown with octadecylsulfate alongside compound | Potency, µM (top dose mostly 57.1 µM), without a hit: at the top dose activity change, negative = inhibition | AID 596, 2007 | 71,000 tested, 2% active;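 further: potency means the concentration at half of the fitted maximal effect; on the % scale 0 is the no-effect control and ±100 the full control effect; actives lower thioflavin S fluorescence by blocking filaments or displacing dye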
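Quantitative HTS: thioflavine S signal from ODS-induced tau filaments, excited at 450 nm, emission 510 nm. Conditions: 1 uM tau, 30 uM ODS, 15 h at 37 C, pH 7.4.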
ALOX15 inhib – qHTS Assay for Inhibitors of 15-hLO (15-human lipoxygenase) | Polyunsaturated fatty acid lipoxygenase ALOX15 (Homo sapiens), P16050 | purified 15hLO-1, xylenol orange hydroperoxide absorbance | Potency, µM (series often up to 57.1 µM), for the others: top-dose activity change, negative = inhibition, hits mostly inhibitors | 74,000 tested, 1.4% active; further: potency means the concentration at half of the fitted maximal effect; on the % scale 0 is the no-effect control and ±100 the full control effect; nearly all actives have a fitted effect of over 55% in size
Target sequence (P16050 whole entry, looked up): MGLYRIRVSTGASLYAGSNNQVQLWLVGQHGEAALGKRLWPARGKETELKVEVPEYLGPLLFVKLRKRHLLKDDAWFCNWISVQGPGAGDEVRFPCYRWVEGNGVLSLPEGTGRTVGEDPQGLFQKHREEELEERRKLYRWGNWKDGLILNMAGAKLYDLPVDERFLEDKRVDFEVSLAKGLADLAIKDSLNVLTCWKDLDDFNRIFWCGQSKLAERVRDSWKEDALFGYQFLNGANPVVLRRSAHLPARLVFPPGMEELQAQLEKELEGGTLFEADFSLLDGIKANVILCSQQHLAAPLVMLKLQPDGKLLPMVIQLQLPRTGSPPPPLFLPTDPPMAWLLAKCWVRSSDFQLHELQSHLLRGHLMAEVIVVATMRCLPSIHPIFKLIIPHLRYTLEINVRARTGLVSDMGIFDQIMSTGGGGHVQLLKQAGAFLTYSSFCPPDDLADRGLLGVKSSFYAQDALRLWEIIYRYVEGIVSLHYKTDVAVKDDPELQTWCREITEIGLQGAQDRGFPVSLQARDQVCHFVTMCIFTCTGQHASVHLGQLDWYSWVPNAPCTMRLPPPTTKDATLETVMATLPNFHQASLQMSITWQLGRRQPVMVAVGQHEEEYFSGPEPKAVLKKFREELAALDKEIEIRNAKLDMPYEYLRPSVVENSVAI
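Inhibition is scored from a chromogenic endpoint. After 15 min enzyme-compound contact, arachidonic acid (50 uM final) reacts 6 min with 40 nM 15hLO-1 at room temperature, then Fe-XO reagent is added for 30 min and absorbance ratio recorded.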
* = called active by the depositor; i = inactive; ? = inconclusive; nt = no result given; ! = not confirmed by another sample; [ ] = dose if it differs, or a comment. The list is not random: actives were taken first. Their share in the collection is about 4.2%. Unless noted, the call rests on the fitted dose curve; in most records, active means well fitted curve in the direction sought with a large enough effect; inconclusive means small, poorly fitted or top-dose-only effect, or another doubt; inactive means no such curve, though single readings can be large; an effect the other way counts as inactive or inconclusive.

SMILES	Pol III holo inh	TsaE inh	ERK AVP block	Hsp90 Hop PPI	Tau filament bind	ALOX15 inhib
Cc1onc(-c2c(F)cccc2Cl)c1C(=O)NCCCN1CCOCC1	-3.1%	i	-1.7%	-1.2%	-2.7%	8.1%
c1cncc(Nc2nc(-c3ccncc3)cs2)c1	-7.8%	i	20µM*	-4.3%	-7.4%	3.7%
CN(C)c1ccc(NC(=O)c2ccc(COc3cccc(Cl)c3)o2)cc1	4.7%	i	?	?	7.94µM*	-12.0%
COc1ccc(C(=O)Nc2ccc(N3CCOCC3)cc2)cc1OC	0.9%	i	-13.5%	-3.4%	-18.1%	1.9%
Brc1ccc2c(c1)c1nc3ccccc3nc1n2CCN1CCOCC1	-19.6%	i	31.6µM*	-12.7%	15.8µM*	31.6µM*
COc1ccc(S(=O)(=O)N2CCN(c3cccc(C)c3C)CC2)cc1	-5.1%	i	nt	11.1%	6.5%	-21.9%
COc1cc(NC(=O)c2ccc(Cl)cc2)c(OC)cc1NC(=O)CN1CCOCC1	-1.7%	i	?	-8.0%	20µM*	-4.3%
COc1cccc(NC(=O)/C=C\c2ccc(Cl)cc2)c1	-5.4%	i	31.6µM*	9.0%	5.4%	-1.7%[25.6 µM]
CCCn1nc(C(=O)NCCN2CCOCC2)c2ccccc2c1=O	-5.4%	i	8.8%	0.0%	-5.7%	2.9%
Cc1cc(O)c2c(c1O)C(=O)c1c(O)cc(C)c(O)c1C2=O	nt	nt	-13.4%	nt	nt	-16.6%
FC(F)C(F)(F)C(F)(F)C(F)(F)c1cc(-c2ccccc2)n[nH]1	-7.4%	i	2.51µM*	3.1%	10µM*	?
CCOCCCNC(=O)c1[nH]c(C)c(C(C)=O)c1C	2.0%	i	9.1%	-9.5%	8.1%	2.1%
COc1cc2c(cc1OC)-c1cc(NCc3ccccn3)nc(=O)n1CC2	-12.5%	i	?	-9.4%	-5.3%	12.6µM*
CCC(=O)c1ccc(OCC(=O)N2CCc3cc(OC)c(OC)cc3C2)cc1	-0.2%	i	-8.7%	-0.2%	10.2%	-10.7%
COCCn1nnnc1C(c1ccccc1)N1CCN(Cc2ccc3c(c2)OCO3)CC1 (stereo not drawn)	?	i	39.8µM*	10.8%	11.7%	-29.8%
CN(C)CCCNC(=O)c1ccc(-c2ccccc2)cc1	2.5%	i	62.1%	?	-21.8%	-21.3%
COc1cccc(-c2nc(N(C)Cc3ccco3)c3ccccc3n2)c1	-2.8%	i	-11.2%	?	-19.5%	10µM*
N#CC1=C(N)C(C#N)(C#N)C(c2cccnc2)C2CCCC=C12 (stereo not drawn)	-9.2%	i	?	?	i	25.1µM*
CC1=CC(=C2C(=O)c3ccccc3C2=O)C=C(C)N1Cc1ccco1	-5.2%	i	15.1%	-8.0%	31.6µM*	-18.4%
COc1ccc(C2CC(=O)N3CN(c4ccc(C)c(Cl)c4)CSC3=C2C#N)cc1 (stereo not drawn)	-4.3%	i	-1.7%	-4.1%[2.3 µM]	-9.7%	?
Cc1ccccc1-c1cncnc1NCc1cccs1	-8.4%	i	25.1µM*	-1.5%	1.0%	-5.0%
Cc1cccc(-c2cc3nc4c(c(N5CCC6(CC5)OCCO6)n3n2)CCCC4)c1	-3.1%	i	-29.3%	-0.6%	1.7%	11.7%
COc1cc(NS(C)(=O)=O)c(OC)cc1NC(=O)c1ccccc1	-8.0%	i	-20.3%	-6.6%	15.8µM*	1.8%
CCOC(=O)C1CCCN(C(=O)c2cnn3c(C(F)(F)F)cc(-c4ccccc4)nc23)C1 (stereo not drawn)	-4.6%	i	3.9%	?	12.6µM*	-4.3%
CC(OCc1ccccc1)C(NC(=O)OC(C)(C)C)C(=O)NCC1CCCO1 (stereo not drawn)	-2.2%	i	-9.5%	-0.6%	-8.5%	6.9%
SMILES	Pol III holo inh	TsaE inh	ERK AVP block	Hsp90 Hop PPI	Tau filament bind	ALOX15 inhib
COCCn1c(=O)c(-c2cccc(C#N)c2)nc2cnc(Oc3cccc(Cl)c3)nc21	-2.3%	i	?	-3.2%	?	1.3%
Oc1ccc(C=Nc2ccc(N3CCOCC3)cc2)c(O)c1	-14.6%	i	-21.7%	-20.8%	20µM*	?
CO[C@@H]1/C=C\O[C@@]2(C)Oc3c(C)c(O)c4c(c3C2=O)C(=N[C@H]2CC[C@H](O)O[C@@H]2C)C=C(NC(=O)/C(C)=C\C(=O)[C@@H]2C[C@@H]2[C@@H](O)[C@H](C)[C@@H](O)[C@H](C)[C@H](OC(C)=O)[C@@H]1C)C4=O	17.7%[11.4 µM]	i	12.0%[11.5 µM]	-11.0%[11 µM]	23.6%[11.4 µM]	2µM*
N[C@H](C(=O)O)c1cccc(O)c1	-4.5%	i	-2.7%	-5.3%	?	-14.4%[25.6 µM]
COc1ccccc1CC(Cc1nc2ccccc2[nH]1)c1nc2ccccc2[nH]1 (stereo not drawn)	nt	nt	31.6µM*	nt	nt	-26.0%[25.6 µM]
COc1ccc(NC(=O)Nc2cccc(OC)c2)cc1	nt	nt	nt	nt	nt	-3.5%
Nc1nc(-c2c[nH]c3ccccc23)cs1	-13.1%	i	11.7%	-15.3%	25.1µM*	?
COc1ccccc1OCCCn1c(=O)oc2ccc(C)cc21	-0.9%	i	12.5%	10.6%	-2.6%	-9.0%
CCOC(=O)c1cnn2c(C(F)(F)F)cc(-c3ccccc3)nc12	-5.7%	i	14.8%	13.7%	12.6µM*	-11.8%
Cc1ccc(/C=N/n2cnc3sc4c(c3c2=O)CCCC4)o1	-1.1%	i	-13.4%	-2.3%	40.5%	?
COCc1cc(=O)[nH]c(Nc2nc(C)c3ccc(C)cc3n2)n1	-0.8%	i	-2.6%	-1.6%	1.8%	5.8%
CCC(=O)c1cc(-c2nc3ccccc3n2C)n(C)c1	-6.4%	i	?	4.4%	4.3%	7.3%
Cc1ccc(CNc2ccc(N3CCOCC3)cc2)s1	-4.8%	i	-5.6%	-18.7%	-13.4%	15.8µM*
CCC(C)n1cnc2c(c1=O)c1nc3ccccc3nc1n2Cc1ccccc1OC (stereo not drawn)	-0.5%	i	-17.1%	0.2%	3.98µM*	0.5%
CCOc1cccc2c1OC1(C)CC2NC(=O)N1c1ccc(OC)cc1 (stereo not drawn)	-3.9%	i	-30.3%	-5.0%	-3.8%	-1.0%
CCOC(=O)c1cccc(NC(=O)CNS(=O)(=O)c2cccs2)c1	-6.0%	i	-16.5%	-0.4%	-7.3%	-4.3%
N#CC(C#N)=C(N)/C(C#N)=C/c1ccc(O)cc1	-2.4%	i	12.6µM*	-4.0%	-9.5%	-6.7%
O=C(CON1C(=O)c2ccccc2C1=O)c1ccccc1	-10.7%[11.4 µM]	i	-1.3%[11.5 µM]	-6.9%[11 µM]	-1.7%[11.4 µM]	9.4%[11.4 µM]
Cc1ccc(S(=O)(=O)N2CCC(C(=O)OC(C)C(=O)NCc3ccc4c(c3)OCO4)CC2)cc1 (stereo not drawn)	-0.6%	i	20.6%	?	-2.6%	-7.6%
